Experimental data published in publication PMC5540273 (PLoS ONE, 2017).

Experiments:
Settings in all cases: concentration: 1 μM,replicates: in singlicate; n = 1
[1] = system: NEK11
[2] = system: NEK1
[3] = system: NEK2
[4] = system: NEK3
[5] = system: NEK4
[6] = system: NEK5
[7] = system: NEK6
[8] = system: NEK7
[9] = system: NEK9
[10] = system: T1, NIK
T1 construct: gene MAP3K14
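Further: KINOMEscan kinase panel screen.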

Row | Structure (SMILES) | %Inh [1] | %Inh [2] | %Inh [3] | %Inh [4] | %Inh [5] | %Inh [6] | %Inh [7] | %Inh [8] | %Inh [9] | %Inh [10]
1 | Cn1ccc2ncnc(Oc3ccc(NC(=O)Nc4cccc(C(F)(F)F)c4)c(F)c3)c21 | 0% | 0% | 15% | 17% | 0% | 7% | 27% | 0% | 0% | 0%
2 | CC(=O)c1c(-c2ccncc2)[nH]c(-c2ccncc2)c1C [GW493036] | 0% | 0% | 0% | 47% | 4% | 19% | 0% | 0% | 27% | 28%
3 | Cn1ccc2ncnc(Oc3ccc(NC(=O)Nc4ccnc(C(F)(F)F)c4)c(Cl)c3)c21 | 0% | 0% | 0% | 11% | 0% | 0% | 0% | 0% | 5% | 0%
4 | CC(C)c1nc(-c2cccc(NS(=O)(=O)c3ccccc3)c2)c(-c2ccnc(Nc3ccc4c(c3)CN(C)CC4)n2)s1 [GSK1649598] | 97.7% | 14% | 34% | 27% | 18% | 0% | 0% | 0% | 51% | 3%
5 | Cc1cccc(-c2nc(Nc3ccncc3)c3sccc3n2)n1 [GW869641] | 31% | 0% | 5% | 10% | 14% | 4% | 16% | 3% | 14% | 0%
6 | CN(c1ccc2c(c1)nc(NCc1ccc(F)cc1)n2C)c1ccnc(Nc2ccc(CS(C)(=O)=O)cc2)n1.Cl [GW813244] | 0% | 0% | 0% | 36% | 0% | 0% | 0% | 0% | 21% | 0%
7 | Cn1ccc2ncnc(Oc3ccc(NC(=O)Nc4cncc(C(F)(F)F)c4)c(Cl)c3)c21 | 0% | 0% | 0% | 13% | 0% | 0% | 0% | 0% | 0% | 0%
